p53ts 39C kill – kills p53ts cells at the nonpermissive temperature | 130,000 compounds, 1.5% hits | H1299-p53A138V viability at 39C, ATP luminescence, 24 h | AID 902 | Potency, µM (doses to about 46.1 µM), inactives show at the highest dose activity change, negative = cell killing, usual class: cytotoxic; further: nearly all actives have a fitted effect of over 55% in size
12-hLO inh – blocks human 12-lipoxygenase activity; purified 12-hLO, xylenol orange hydroperoxide absorbance; Potency, µM (highest dose often 57.1 µM), inactives show at the highest dose activity change, negative = inhibition, most hits filed as inhibitors; 150,000 compounds, 0.12% hits; further: nearly all actives have a fitted effect of over 55% in size
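Purified human 12hLO (150 nM), preincubated 15 min with compound, then 40 uM arachidonic acid for 30 min, room temperature, Hepes pH 7.0 with 0.01% Triton X-100. Hydroperoxide detected by ferrous iron/xylenol orange; 573/405 nm absorbance ratio gives reaction progress.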
p53ts 32C tox – cytotoxicity in p53ts cells at permissive temperature. H1299-p53A138V at 32C, ATP luminescence viability, 24 h. Potency, µM (top dose mostly 46.1 µM), inactives show at the top dose activity change, negative = cytotoxicity, most hits filed as cytotoxic. 130,000 compounds, 0.93% hits. AID 924;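 further: 0% = DMSO and -100% = full killing by reference compound; nearly all actives have a fitted effect of over 55% in size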
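Cells: H1299 p53ts (A138V), 600/well, pre-incubated 16–30 h at 37C. Cpd up to 46 uM, 24 h, 32C. Readout: ATPlite luminescence, 20 min RT. Normalization: DMSO vs tamoxifen 100 uM. AC50 by Hill equation.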
HPGD inh – blocks human HPGD enzyme activity; purified HPGD, NADH fluorescence kinetic, PGE2 substrate; Potency, µM, inactives show top-dose activity change, negative = inhibition, hits mostly inhibitors; 150,000 compounds, 4.3% hits; AID 894; active means well fitted inhibition curve with a large enough effect, not every such curve was filed as active; inconclusive means small, poorly fitted or top-dose-only effect, or another doubt; inactive means no such curve, though single readings can be large or run the other way
Target sequence (P15428 whole entry, looked up): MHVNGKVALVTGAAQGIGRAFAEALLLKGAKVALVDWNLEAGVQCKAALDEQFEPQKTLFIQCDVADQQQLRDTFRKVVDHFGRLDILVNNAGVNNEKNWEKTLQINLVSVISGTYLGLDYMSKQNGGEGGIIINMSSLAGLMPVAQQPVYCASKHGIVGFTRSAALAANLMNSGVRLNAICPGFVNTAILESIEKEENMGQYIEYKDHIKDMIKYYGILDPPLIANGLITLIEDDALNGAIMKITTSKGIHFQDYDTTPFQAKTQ
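NADH formation kinetics: reaction with 30 uM PGE2 and 1 mM NAD+ (final), 20 nM enzyme, Tris-HCl pH 8 with Tween 20, after 15 min compound preincubation at room temperature. Fluorescence change, last versus first of five reads.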
Numbers without * were called inactive; ? = inconclusive; . = no result shown; ! = not confirmed by another sample; [ ] = another dose, or the depositor's remark. Hits are enriched below; roughly 4.4% of the tested compounds scored in any of these assays. Unless noted, the call rests on the fitted dose curve; in most records, active means well fitted curve in the direction sought with a large enough effect; inconclusive means small, poorly fitted or top-dose-only effect, or another doubt; inactive means no such curve, though single readings can be large; an effect the other way counts as inactive or inconclusive. Unless noted, on the % scale 0 is the no-effect control and ±100 the full control effect; potency means the concentration at half of the fitted maximal effect.

SMILES	p53ts 39C kill	12-hLO inh	p53ts 32C tox	HPGD inh
COc1ccc(-c2coc3cc(OC(C)=O)cc(OC(C)=O)c3c2=O)cc1	-27%	0%	?	-29%
COc1cc2c(cc1OC)[C@H](c1ccccc1)CN(C)CC2	4%	-3%	-14%	.
COc1ccccc1CN(C)C(=O)C1COc2ccccc2O1 (stereo not drawn)	-4%	-2%	0%	7.1µM*
O=C(Cn1c(=O)n(-c2ccccc2)c(=O)c2ccc(C(=O)NCc3ccc4c(c3)OCO4)cc21)Nc1ccc(F)cc1	-17%	.	-17%	.
COc1ccc(C(=O)N/N=C/c2cccc3cccnc23)cc1	.	2%	.	-15%
CCOC(=O)CNC(=O)CNC(=O)c1ccc(OC)cc1	.	4%	.	-9%
Fc1ccccc1OCCSc1nnnn1-c1ccccc1	-8%	-7%	-12%	16µM*
CCOC(=S)NC(=O)c1sc2ccccc2c1Cl	.	-15%	.	-25%
Cc1ccc(CNC(=O)C(=O)NCC(c2ccco2)S(=O)(=O)c2ccccc2)cc1 (stereo not drawn)	-9%	.	6%	.
N#CCCSc1ccccc1NC(=O)c1ccc(S(=O)(=O)N2CCCC2)cc1	3%	-3%	-8%	11µM*
CC(=O)N1CCC2(CCN(Cc3ccncc3)CC2)CC1	-4%	-1%	-5%	-5%
O=C(c1ccccc1[N+](=O)[O-])N1CCc2ccccc2C1	.	4%	.	13µM*
O=C(c1ccco1)N1CCN(c2nc(C3CC3)nc3sc4c(c23)CCCC4)CC1	-3%	-11%	-24%	?
CCOC(=O)CCCc1sc(N)nc1-c1[nH]c(=O)[nH]c1C	-12%	-9%	-1%	32µM*
CC(C)C1NC2(C(=O)c3ccccc3C2=O)C2C(=O)N(c3ccc(F)cc3)C(=O)C12 (stereo not drawn)	-5%	-5%	-3%	32µM*
Cc1ccc(-n2c(N)c(C(N)=O)sc2=S)c(C)c1	2%	-19%	6%	.
c1ccc2c(c1)CCN(c1nc3cc4c(cc3s1)OCO4)C2	?	8%	13µM*	32µM*
Cc1ccc(-c2csc(NC(=O)CSc3nc(C)cc(=O)[nH]3)n2)cc1	.	-17%	.	28µM*
O=C1C(c2ccccc2)SC(=Nc2ccccc2)N1S(=O)(=O)c1ccccc1 (stereo not drawn)	.	12%	.	14µM*
CO[C@@H](NC(N)=O)C(=O)O	-5%[9.22 µM]	3%[11.4 µM]	-9%[9.22 µM]	-6%
S=c1[nH]nc(-c2ccc3ccccc3n2)n1-c1cc(Cl)cc(Cl)c1	5%	-1%	.	?
Cc1cc(SC#N)cc(C)c1NC(=O)CCl	.	0%	.	?
Oc1ccccc1/C=N/Nc1nccnc1Cl	.	-18%	.	-4%
Cc1nnc(SCC(=O)NCc2ccccc2F)c2nn(-c3ccc(Cl)cc3)c(C)c12	43%	.	-20%	.
CC(=O)OCC1OC(C#Cc2ccc(F)cc2F)C=CC1OC(C)=O (stereo not drawn)	?	.	-6%[9.22 µM]	.
SMILES	p53ts 39C kill	12-hLO inh	p53ts 32C tox	HPGD inh
CCOc1ccc(C2C(=O)N(C3CCCCC3)CC(=O)N2Cc2ccccc2OC)cc1OC (stereo not drawn)	-22%	.	6%	.
CCOC(=O)c1[nH]c(C)c(CCC(=O)NCc2ccc(OC(C)C)cc2)c1C	-4%	.	3%	.
CCOc1ccc(-c2nc3ccccc3c(=O)o2)cc1	2.5µM*	.	2.5µM*	.
Cc1ccc(O)c(N=Nc2ccccc2)n1	13µM*	-17%	20µM*	22µM*!
Cc1cc(N2CCN(C)CC2)nc2ccc(NC(=O)Nc3ccc(F)cc3)cc12	?	.	-13%	.
c1ccc2c(CSc3nnc(-c4ccncc4)o3)cccc2c1	.	-2%	.	25µM*
Cc1cccc(/C=N/n2c(-c3cc(-c4ccccc4)n[nH]3)n[nH]c2=S)c1	.	-7%	.	5µM*
COc1cccc(CCNC(=O)Cn2c(-c3cccs3)cc3ccccc32)c1	-18%	.	3%	.
S=C(c1ccc(-c2cccc(Cl)c2)o1)N1CCOCC1	-23%	-23%	?	22µM*
COc1ccc(S(=O)(=O)Nc2cccc(-c3ccc(N4CCCCCC4)nn3)c2)cc1F	-26%	.	-28%	.
O=C(NC1CC1)c1ccc(Cn2c(SCc3ccccc3F)nc3cccnc32)cc1	.	.	16µM*	.
COc1ccc(N2CCN(C(=O)C3CCN(S(=O)(=O)Cc4ccccc4)CC3)CC2)cc1	-8%	.	-5%	.
O=C(O)c1cc2c(s1)-c1ccccc1OC2	-2%	2%	6%	?
Cc1ccccc1N1CC(c2nc3ccccc3n2Cc2ccc(Br)cc2)CC1=O (stereo not drawn)	17%	.	3%	.
COc1cc(OC)c(-c2c3cc(O)c(=O)cc-3oc3cc(O)c(O)cc23)cc1OC	.	-21%	.	16µM*
CCOC(=O)N/N=C1/C[C@@H](O)[C@@H](O)[C@@H]2[C@@H]3C(=O)N(C4CCCCC4)C(=O)[C@H]3CC[C@@H]12	2%[9.22 µM]	.	0%[9.22 µM]	.
CN(c1ccc(C(=O)Nc2nccs2)cc1)S(=O)(=O)c1ccccc1	2%	-6%	8%	8.9µM*
Cc1nn(Cc2ccccc2)c(Cl)c1C(=O)OCc1nnc(-c2ccccc2)o1	-16%	1%	2%	13µM*
CC1CC(C)CN(C(=O)/C(=C\c2ccccc2)c2ccccc2)C1 (stereo not drawn)	.	-2%	.	11µM*
CCSC1=N/C(=C\c2ccc(C(=O)O)cc2)C(=O)S1	-5%	-3%	-25%	-24%
Cc1cccc(Cn2nnc3c2C(=O)c2ccccc2C3=O)c1	19%	-1%	8%	14µM*
COCCNC(=O)CCSCc1ccccc1F	-9%	0%	-3%	25µM*
Cn1c(=O)cc(SCC(=O)N2CCCC2)c2ccccc21	-13%	-5%	-4%	16µM*
CN(C)c1ccc(CNC(=O)C2CCCN(S(=O)(=O)c3ccc4c(c3)CCCC(=O)N4)C2)cc1 (stereo not drawn)	-26%	.	-16%	.
Cc1ccc(NC(=O)CSc2nc(-c3ccco3)nc3cc(=O)[nH]n23)cc1C	-15%	.	-1%	.
O=C(OCC(=O)N1CCCCC1)c1cc(NS(=O)(=O)c2ccc(Cl)c([N+](=O)[O-])c2)ccc1O	.	0%	.	8.9µM*
